Source: PubChem BioAssay
hNpr1 antagonist – antagonists of human natriuretic peptide receptor Npr1. 1.6% of 76,000 active. AID 1347048. Potency, µM (highest dose often 46.3 µM), inactives show top-dose activity change, negative = inhibition, hits mostly inhibitors. HEK293 hNpr1 GloSensor cGMP, ANP-stimulated luminescence; calls by dose curve; further: nearly all actives have a fitted effect of over 60% in size
Target sequence (P16066 whole entry, looked up): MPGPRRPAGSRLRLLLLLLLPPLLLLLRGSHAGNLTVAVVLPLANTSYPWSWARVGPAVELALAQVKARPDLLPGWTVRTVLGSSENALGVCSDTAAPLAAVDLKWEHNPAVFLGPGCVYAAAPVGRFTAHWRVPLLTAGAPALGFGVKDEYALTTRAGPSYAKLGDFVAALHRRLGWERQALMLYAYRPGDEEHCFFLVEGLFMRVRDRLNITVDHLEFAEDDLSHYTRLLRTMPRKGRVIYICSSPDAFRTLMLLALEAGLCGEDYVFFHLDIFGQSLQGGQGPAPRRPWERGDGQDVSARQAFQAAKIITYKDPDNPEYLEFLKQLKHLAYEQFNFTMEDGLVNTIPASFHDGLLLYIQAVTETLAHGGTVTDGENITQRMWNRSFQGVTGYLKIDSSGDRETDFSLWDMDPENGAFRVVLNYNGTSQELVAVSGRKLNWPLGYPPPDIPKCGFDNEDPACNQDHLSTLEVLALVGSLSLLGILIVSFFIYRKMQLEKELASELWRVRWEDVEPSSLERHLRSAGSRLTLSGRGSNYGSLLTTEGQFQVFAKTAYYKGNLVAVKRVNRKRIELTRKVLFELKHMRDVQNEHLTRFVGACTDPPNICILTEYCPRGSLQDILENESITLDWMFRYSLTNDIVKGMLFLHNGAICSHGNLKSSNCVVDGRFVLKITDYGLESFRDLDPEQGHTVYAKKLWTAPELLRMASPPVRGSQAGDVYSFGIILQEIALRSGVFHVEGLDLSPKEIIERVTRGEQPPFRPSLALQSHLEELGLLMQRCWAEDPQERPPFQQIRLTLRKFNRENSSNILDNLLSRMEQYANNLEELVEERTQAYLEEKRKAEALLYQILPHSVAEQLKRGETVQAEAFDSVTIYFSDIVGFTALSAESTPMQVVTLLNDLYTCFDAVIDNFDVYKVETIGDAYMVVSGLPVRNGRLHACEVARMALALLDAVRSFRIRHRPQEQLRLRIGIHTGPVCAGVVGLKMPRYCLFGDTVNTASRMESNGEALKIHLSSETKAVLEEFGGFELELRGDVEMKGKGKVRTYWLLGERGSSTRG
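Compound pre-incubated 30 min at room temperature on GloSensor-loaded HEK293 cells stably carrying hNpr1 and the pGS-40F cGMP biosensor. Stimulation uses hNppA at 0.1 nM final; luminescence is taken at baseline and 20 min post-agonist.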
FLuc inh – blocks purified firefly luciferase enzyme activity; P08659; purified P. pyralis luciferase, luminescence, biochemical; Potency, µM (top dose mostly 115 µM), actives largely listed as inhibitors; 2.5% of 76,000 active; AID 1347043; further: nearly all actives have a fitted effect of over 65% in size
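Luminescence read by CCD imaging after purified firefly luciferase (10nM final) was added to substrate buffer holding 10uM D-luciferin and 10uM ATP, pH 7.5, pre-dosed with compound.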
NIH3T3 tox – NIH 3T3 cell cytotoxicity; NIH 3T3 viability, CellTiter-Glo ATP luminescence, 48-72 h; Potency, µM (series often up to 96.7 µM), for the others: at the highest dose activity change, negative = cytotoxicity, hits mostly inhibitors; 4.3% of 94,000 active; AID 1345082; further: nearly all actives have a fitted effect of over 55% in size
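Viability of NIH 3T3 cells after 48 or 72 hr compound treatment at 37 °C was assessed by CellTiter-Glo, with luminescence imaged following a 10 min room-temperature step.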
HEK cytotox – cytotoxic compounds in HEK 293 cells; HEK 293 viability, ATP luminescence (CellTiter-Glo), 48-72 h; Potency, µM (titrated, usually from 115 µM), inactives show at the highest dose activity change, negative = cytotoxicity, most hits filed as inhibitors; 6.6% of 94,000 active; AID 1345083; further: nearly all actives have a fitted effect of over 60% in size
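HEK 293 cells seeded at 250 cells/well were exposed to compound for 48 or 72 hr at 37 degree Celsius. Viability taken as ATP content by CellTiter-Glo luminescence.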
* marks the source's active call; other numbers are inactive results; [ ] = dose if it differs, or a comment. An excerpt weighted towards active compounds, which were near 11% of everything screened. Unless noted, the call rests on the fitted dose curve; in most records, active means well fitted curve in the direction sought with a large enough effect; inconclusive means small, poorly fitted or top-dose-only effect, or another doubt; inactive means no such curve, though single readings can be large; an effect the other way counts as inactive or inconclusive. On the % scale 0 is the no-effect control and ±100 the full control effect; potency means the concentration at half of the fitted maximal effect.

For COc1ccccc1N1CCN([C@@H]2[C@H](O)[C@H](CO)O[C@@H]2CNCc2cccc(Cl)c2)CC1 the results were hNpr1 antagonist -3%, FLuc inh inactive, NIH3T3 tox -3% and HEK cytotox -13%.
For O=C(C1CCN(c2nc(-c3ccccc3)nc3c2CCC3)CC1)N1CCCNCC1 the results were hNpr1 antagonist 5%, FLuc inh inactive, NIH3T3 tox inconclusive and HEK cytotox inconclusive.
For CCc1cccc2c(C(CC(=O)N3CCc4ccccc4C3)c3cccc4c3OCO4)c[nH]c12 (stereo not drawn) the results were hNpr1 antagonist -10%, FLuc inh inactive, NIH3T3 tox 18µM* and HEK cytotox inconclusive.
CCOC(=O)c1ccccc1NC(=O)CN1C(=O)NC(c2ccc(Cl)cc2)C2=C1COC2=O (stereo not drawn) was read as hNpr1 antagonist -12%, FLuc inh inactive, NIH3T3 tox 40µM* and HEK cytotox inconclusive.
`Cc1cc(C(=O)N2CCCCC2c2nc(CCOCC3CCOCC3)no2)nn1C` (stereo not drawn) gave NIH3T3 tox -11% and HEK cytotox -18%.
For O=C(Cc1cccc(Cl)c1)N1CCC2(CC1)CCN(Cc1cccs1)c1ccccc1O2 the results were hNpr1 antagonist 13%, FLuc inh inactive, NIH3T3 tox inconclusive and HEK cytotox 25µM*.
Cc1cccc(NC(=O)N2CC(Oc3ccccc3-c3nc(-c4ccccc4)no3)C2)c1 was read as hNpr1 antagonist 2%, FLuc inh inactive, NIH3T3 tox -13% and HEK cytotox -3%.
`CCC(=O)N1CCN(c2nc3c(s2)CC(C(=O)Nc2ccc(C(C)C)cc2)CC3)CC1` (stereo not drawn) gave hNpr1 antagonist inconclusive, FLuc inh inactive, NIH3T3 tox inconclusive and HEK cytotox 35µM*.
Screening COc1ccc(-n2nc3n(c2=O)CCN(Cc2ccccc2)C3)cc1 returned NIH3T3 tox 8.9µM* and HEK cytotox inconclusive.
For Cc1noc([C@@H]2CN(C(=O)c3cc(C)oc3C)C[C@H]2COCC2CC2)n1 the results were hNpr1 antagonist -15%, FLuc inh inactive, NIH3T3 tox inconclusive and HEK cytotox inconclusive.
CC(C)c1nc2c(c(-c3ccc(O)cc3)n1)CN(C(=O)c1ccccc1Cl)CC2 was read as hNpr1 antagonist -1%, FLuc inh inactive, NIH3T3 tox inconclusive and HEK cytotox -18%.
For O=C(NCc1ccccc1)C1CCCN(Cc2cccc(-c3ccsc3)c2)C1 (stereo not drawn) the results were NIH3T3 tox 40µM* and HEK cytotox inconclusive.
CC1=C[C@@H](CNC(=O)c2ccccc2)[C@H](C(C)C)C[C@H]1Cc1nnc(-c2cncn2C)o1 was read as hNpr1 antagonist -15%[70.6 µM], FLuc inh inactive, NIH3T3 tox 100µM* and HEK cytotox 79µM*.
Screening Cc1ccc(C(=O)N2CCC3(CC2)N=C(c2ccccc2)NO3)cc1 returned hNpr1 antagonist 1%, FLuc inh inactive, NIH3T3 tox -7% and HEK cytotox inconclusive.
Screening CNC(=O)CCn1ncc2cc(OC3CCc4cccc(-c5cccc(F)c5)c43)ccc21 (stereo not drawn) returned hNpr1 antagonist -25%[70.6 µM], FLuc inh inactive, NIH3T3 tox inconclusive and HEK cytotox inconclusive.
CN(Cc1ccc(-c2ccccc2)cc1)Cc1ccccn1 was read as hNpr1 antagonist -20%[70.6 µM], FLuc inh 50µM*, NIH3T3 tox inconclusive and HEK cytotox 50µM*.
Screening CCn1cc(C(CC(=O)N2CCC(C)CC2)c2cccc(Cl)c2)c2ccccc21 (stereo not drawn) returned hNpr1 antagonist -16%, FLuc inh inactive, NIH3T3 tox inconclusive and HEK cytotox 40µM*.
CCCOc1ccccc1C(C)Nc1nc(-c2cccnc2)nc2c1CNC2 (stereo not drawn) was read as hNpr1 antagonist -29%, FLuc inh inactive, NIH3T3 tox inconclusive and HEK cytotox 79µM*.
For Cc1c(-c2ccccc2F)[nH]c2ccc(CNC(=O)Cn3ccc(=O)[nH]c3=O)cc12 the results were hNpr1 antagonist -7%, FLuc inh 10µM*, NIH3T3 tox 45µM* and HEK cytotox 45µM*.
`Fc1ccc(CNC2(Cc3cc(-c4ccccc4)on3)COC2)cc1` gave hNpr1 antagonist inconclusive, FLuc inh inactive, NIH3T3 tox -14%[174 µM] and HEK cytotox 89µM*.
Cc1nn(-c2ccc(C(F)(F)F)cc2)c(C)c1[C@@H]1C=C[C@@H](NC(=O)CCCC(=O)O)C1 was read as hNpr1 antagonist -1%, FLuc inh inactive, NIH3T3 tox -3% and HEK cytotox -6%.
For O=C(O)c1ccnc(-c2ccnc(NCC(O)c3ccccc3Cl)n2)c1 (stereo not drawn) the results were hNpr1 antagonist 2%, FLuc inh 32µM*, NIH3T3 tox inactive and HEK cytotox inactive.
For O=C(Cc1cccc(Cl)c1)N1CCC2(CC1)CC(c1cccc(C(F)(F)F)c1)=NO2 the results were NIH3T3 tox inconclusive and HEK cytotox 28µM*.
Screening COc1ccc(CCC(=O)N2CCC(Oc3ccc(-c4noc(C)n4)cc3)C2)cc1 (stereo not drawn) returned hNpr1 antagonist -29%, FLuc inh 40µM*, NIH3T3 tox -24% and HEK cytotox inconclusive.
CNC(=O)c1cccc(-c2ccc(OC)nn2)c1 was read as NIH3T3 tox -27%[138 µM] and HEK cytotox -20%[172 µM].
For C=CCNC(=O)N[C@H]1CCN2C(=O)c3ccc(Cl)cc3NC(=O)[C@@H]2C1 the results were hNpr1 antagonist 3%[70.6 µM], FLuc inh inactive, NIH3T3 tox 32µM* and HEK cytotox inconclusive.
`COc1ccc(-c2nnc3ccc(N4CCN(C(C)=O)CC4)nn23)nc1` gave hNpr1 antagonist -8%[70.6 µM], FLuc inh inactive, NIH3T3 tox inconclusive and HEK cytotox -4%[172 µM].
For O=C1NC(=O)C(CCC(=O)N2CCCN(Cc3ccccn3)CC2)N1 (stereo not drawn) the results were hNpr1 antagonist -1%, FLuc inh inactive, NIH3T3 tox inconclusive and HEK cytotox inconclusive.
Screening CN1CCCC[C@]2(C[C@H](C(=O)O)[C@H](c3ccccc3)N2C(=O)Cc2ccc(F)cc2)C1=O returned NIH3T3 tox inconclusive and HEK cytotox -21%.
`CC(C)CCN1CCC2(C1)NC(=O)c1ccccc1CO2` (stereo not drawn) gave hNpr1 antagonist 0%[70.6 µM], FLuc inh inactive, NIH3T3 tox -26%[138 µM] and HEK cytotox -15%[172 µM].
C#CCNC(=O)[C@@H]1Cc2cn(Cc3cccnc3)c3cccc(c23)[C@H](CC(C)C)N1 was read as hNpr1 antagonist -1%[70.6 µM], FLuc inh inactive, NIH3T3 tox 79µM* and HEK cytotox 56µM*.
For COc1ccc(S(=O)(=O)Nc2ccc(C)n(CC(=O)Nc3ccccc3)c2=O)cc1 the results were hNpr1 antagonist -1%, FLuc inh inactive, NIH3T3 tox -3% and HEK cytotox -7%.
`CC(C)NC(=O)NCCNC(=O)c1ccc(-c2cccc(C(F)(F)F)c2)cc1` gave NIH3T3 tox inconclusive and HEK cytotox -26%.
